Compounds with a hit are over-represented: about 4.1% of the library has one in this group of screens.
FMDV inh: High Throughput Screening for Foot and Mouth Disease Virus Antivirals; Potency, µM (highest dose often 57.9 µM), hits mostly inhibitors; actives 1.2% (n = 410,000); FMDV antiviral cell-based qHTS; calls by dose curve; tested in HEK293T cells; further: read-out not given here; nearly all actives have a fitted effect of over 45% in size
AMA1-RON2 inh: qHTS for Inhibitors of AMA1-RON; Towards Development of Antimalarial Drug Lead: Primary Screen | actives 0.2% (n = 360,000) | AID 720542, 2013 | Potency, µM (series often up to 58.2 µM), usual class: inhibitors | Plasmodium falciparum AMA1 (3D7) - RON2 peptide interaction | AlphaScreen AMA1-biotinylated RON2 peptide binding; further: nearly all actives have a fitted effect of over 45% in size
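AMA1 (3D7) with his tag at 25 nM final met compounds first, then biotinylated RON2 peptide at 25 nM; detection used donor plus acceptor beads, 10 µg/mL apiece, read by AlphaScreen after 30 min at room temperature.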
Sm TGR inh: qHTS Assay for the Inhibitors of Schistosoma Mansoni Peroxiredoxins. Potency, µM (doses to about 114 µM), hits mostly inhibitors. actives 3% (n = 360,000). purified TGR, DTNB reduction, TNB absorbance 405 nm. AID 485364, 2010. Schistosoma mansoni thioredoxin glutathione reductase (TGR), Q962Y6; further: nearly all actives have a fitted effect of over 60% in size
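TGR 20 nM + NADPH 100 uM (dispensed conc.), cpd preinc 15 min RT; start with NADPH (500 uM addition) then DTNB (15 mM addition). Kinetic TNB absorbance, 405 nm filter. Four-parameter Hill fit across titration.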
AmpC no deterg: qHTS Inhibitors of AmpC Beta-Lactamase (assay without detergent) | P00811 | AmpC nitrocefin hydrolysis, absorbance 480 nm, 0.0001% Triton | Potency, µM (series often up to 57.1 µM), actives largely listed as inhibitors | actives 0.52% (n = 330,000); further: nearly all actives have a fitted effect of over 20% in size
Target sequence (P00811 whole entry, looked up): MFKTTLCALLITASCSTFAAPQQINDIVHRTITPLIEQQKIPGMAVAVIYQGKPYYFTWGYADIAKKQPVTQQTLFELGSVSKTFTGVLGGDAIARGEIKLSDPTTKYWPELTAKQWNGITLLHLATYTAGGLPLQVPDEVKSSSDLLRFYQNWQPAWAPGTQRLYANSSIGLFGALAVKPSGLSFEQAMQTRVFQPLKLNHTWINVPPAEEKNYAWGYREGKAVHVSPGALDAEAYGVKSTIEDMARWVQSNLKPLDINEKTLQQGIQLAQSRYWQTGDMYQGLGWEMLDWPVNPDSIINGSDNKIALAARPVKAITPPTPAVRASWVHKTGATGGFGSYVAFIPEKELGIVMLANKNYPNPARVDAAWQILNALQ
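20 mM phosphate pH 7.0 + 0.01% (detergent screen) or 0.0001% Triton X-100; 5.3 nM AmpC reagent; cpd preinc 15 min RT; nitrocefin (800 uM stock) to start; A480 q20 s × 4 min; Activity was normalised to no-enzyme and no-compound control wells.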
AmpC detergent: qHTS Inhibitors of AmpC Beta-Lactamase (assay with detergent); Potency, µM (top dose mostly 114 µM), hits mostly inhibitors; actives 0.041% (n = 370,000); P00811; AmpC hydrolysis of nitrocefin, absorbance 480 nm, 0.01% Triton; AID 485294, 2010; further: nearly all actives have a fitted effect of over 25% in size
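20 mM phosphate pH 7.0 + 0.01% (detergent screen) or 0.0001% Triton X-100; 5.3 nM AmpC reagent; cpd preinc 15 min RT; nitrocefin (800 uM stock) to start; A480 q20 s × 4 min; Activity was normalised to no-enzyme and no-compound control wells.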
Numbers stand for hits; n = inactive; u = inconclusive; x = no result shown; [ ] = dose if it differs, or a comment. Unless noted, the call rests on the fitted dose curve; in most records, active means well fitted curve in the direction sought with a large enough effect; inconclusive means small, poorly fitted or top-dose-only effect, or another doubt; inactive means no such curve, though single readings can be large; an effect the other way counts as inactive or inconclusive.

SMILES | FMDV inh | AMA1-RON2 inh | Sm TGR inh | AmpC no deterg | AmpC detergent
CNS(=O)(=O)c1cn(CC(=O)N2CCN(c3ccccc3OC)CC2)cc1S(=O)(=O)NC | n | x | n | x | n
Cn1cnnc1SCC(=O)c1cc2ccccc2oc1=O | x | n | 8.9µM | n | n
O=S(=O)(c1ccc(Br)cc1)c1nc(-c2cccs2)oc1SCc1ccccc1F | n | x | n | x | n
Cc1ccc2cc(CN(Cc3ccc4c(c3)OCO4)Cc3nnnn3Cc3ccco3)c(=O)[nH]c2c1C | n | n | u | n | n
CCCCN1C(=O)CC(Sc2ccccc2C(=O)O)C1=O (centres undefined) | n | n | 20µM | n | n
COc1ccc(-c2nnc3n2N=C(C)CS3)cc1 | n | n | n | n | n
O=C(O)c1c(-c2ccccc2)oc2ccc(OCc3ccc(Cl)c(Cl)c3)cc12 | n | x | n | x | n
Cc1ccc(NC(=O)CCN2C(=O)c3ccccc3Sc3ncccc32)cc1 | n | n | 13µM | n | n
CC1(C)CC(=O)C2=C(C1)c1c(ccc3ccccc13)NC2c1ccco1 (centres undefined) | n | n | 45µM | n | n
Cc1c(Cl)cccc1NS(=O)(=O)c1ccc2c(c1)C1C=CCC1C(c1ccc(C(=O)O)cc1)N2 (centres undefined) | n | u | 20µM | n | n
CCn1c(O)c(/C=N/N=C2CCCCC2)c2cc(C3=NNC(=O)CC3)ccc21 | n | n | 40µM | n | n
COc1ccc(CNC(=O)CSCc2cnn(-c3ccccc3)c2-n2cccc2)cc1OC | 15.8µM | x | n | x | n
O=C(C[n+]1ccccc1)Nc1ccccc1Br | n | n | 0.1µM | n | n
Cc1cc(NC(=O)c2ccc3sc([C@@H]4O[C@H](CO)[C@H](O)[C@H](O)[C@H]4O)nc3c2)no1 | n | n | x | x | x
C/C(CC(=O)Nc1ccc(C)c(Cl)c1)=N\NC(=O)c1ccco1 | n | n | x | n | n
Cc1ccc(-c2cc(-c3ccc(C)o3)nc(N)c2C#N)cc1 | u | n | 3.2µM | n | n
O=C(CCl)Nc1ccc(S(=O)(=O)NC2=NCCCCC2)cc1 | 31.6µM | n | x | n | x
CCOC(=O)c1oc2ccccc2c1NC(=O)c1cccc(OC)c1 | u | n | n | n | n
CC(=O)Nc1cc2c(cc1NC(=O)Cn1nc(-c3ccccc3F)ccc1=O)OCCO2 | n | n | 44.7µM | n | n
COc1ccc(C(=O)NC(=S)NCc2ccco2)cc1Br | n | n | 50µM | n | n
COc1ccc(/C=C2\N=C(C)OC2=O)cc1OC(C)=O | n | n | u | n | n
CCN1CCN(c2ncnc3c2cnn3-c2ccc(Cl)cc2)CC1 | n | n | n | n | n
CC1CCC(NC(=O)Cn2ncc3ccccc32)CC1 (centres undefined) | n | n | n | 2.5µM | u
O=C(O)C=C(Br)Br | n | n | 50.1µM | n | u
COc1ccccc1-c1nc(C#N)c(N2CC(C)CC(C)C2)o1 (centres undefined) | n | n | 1.1µM | n | n
SMILES | FMDV inh | AMA1-RON2 inh | Sm TGR inh | AmpC no deterg | AmpC detergent
Cc1ccc(C)c(NC(=O)Nc2cc3c(cc2N2CCCCC2)n(C)c(=O)n3C)c1 | n | x | n | x | n
CCOc1ccc(-n2c(=O)c3c(C)c(C)sc3n(CC(=O)NCCc3ccccc3)c2=O)cc1 | n | x | n | x | n
Cc1cc(C)nc(NN2C(=O)/C(=C/c3ccccc3)SC2=S)n1 | n | n | n | n | n
CCOc1cc(CNC(=O)c2cc(-c3ccccc3)n[nH]2)cc(OCC)c1OCC | n | x | n | x | n
Cc1ccc(Cl)cc1N1CCN(CCNC(=O)Nc2ccccc2Cl)CC1 | n | x | n | x | n
O=C(C[n+]1ccccc1)Nc1ccccc1[N+](=O)[O-] | n | n | u | n | n
COc1ccc(C(=O)/C=C/C(=O)N(CC(=O)NC2CCCCC2)Cc2ccccc2)c(O)c1 | 8.91µM | n | 1.41µM | n | n
COc1ccc(CNC(=O)C(=O)NCC(c2cccnc2)N2CCN(c3ccccc3)CC2)cc1 (centres undefined) | n | x | n | x | n
COc1ccc(S(=O)(=O)c2cnc3ccccc3n2)cc1 | n | n | u | n | n
Cn1cnc([N+](=O)[O-])c1Oc1cccc2ccccc12 | 28.2µM | n | 25.1µM | n | n
CC(C)N=c1scc(-c2cccs2)n1/N=C/c1ccc(O)c(O)c1O | n | n[11.6 µM] | 20µM | n | n
O=C(c1ccccc1)n1nc(-c2ccco2)nc1NCc1ccccc1Cl | n | x | n | x | n
Nc1nnc(SC2CC(=O)N(c3ccccc3)C2=O)s1 (centres undefined) | n | n | 2.51µM | n | u
C/C=C/C=C\C(=O)Nc1cccc(C2=NOC3(C2)C[C@@H](C(N)=O)N(C(=O)/C(C)=C/C)C3)c1 (some centres undefined) | n | n | 2.51µM | n | n
O=C(Nc1ccnn1C1CCN(Cc2cccnc2)CC1)c1ccccc1Cl | n | n | n | n | n
COc1cccc(-c2cc3nc(-c4ccccc4)cc(N4CCN(C(=O)c5ccoc5)CC4)n3n2)c1 | 32µM | n | x | x | x
CCCc1cc(Nc2c(C)n(C)n(-c3ccccc3)c2=O)n2c(nc3ccccc32)c1C#N | n | n | 14µM | n | n
Cc1ccc(COC(=O)c2ccc(-c3nnn(Cc4ccc(C)cc4)n3)cc2)cc1 | n | x | n | x | n
Cc1ccc(S(=O)(=O)CCC(=O)Oc2ccc3c(C)cc(=O)oc3c2)cc1 | n | n | 22µM | n | u
O=C(OCC(=O)N1c2ccccc2Sc2ccccc21)C1CC(=O)N(Cc2ccco2)C1 (centres undefined) | n | n | 28.2µM | n | u
Cc1ccccc1CSc1nnc2[nH]c(=O)cc(C)n12 | n | x | n | x | n
CCc1ccccc1N1C(=O)N(Cc2cc(=O)n3ccccc3n2)c2ccccc2S1(=O)=O | u | x | n | x | n
CCN(C(=O)c1cnc(N2CCN(c3ncccn3)CC2)c2ccccc12)c1cccc(Cl)c1 | 20µM | n | n | n | n
CCOC(=O)c1cccc(NC(=O)Cn2c(=O)c3cccn3c3ccccc32)c1 | n | x | n | x | n
O=c1[nH]c(CN2CCN(c3ccc([N+](=O)[O-])cc3)CC2)nc2ccsc12 | 32µM | n | n | n | n
